Test results taken from the supplement of paper PMC6897291.

Assays:
RIVA [1] = assay: growth inhibition by drug plus 177Lu-lilotomab satetraxetan (1 - RLU/untreated control) (fraction); higher = stronger inhibition; conditions: 177Lu-lilotomab satetraxetan 0.5 ug/ml
Method in brief: (§1)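 Growth inhibition was calculated from RealTime-Glo RLU against untreated no-drug wells. Values equal 1 − RLU/mean of 48 untreated no-drug wells per plate, read daily from day 3 after 1 h at 37°C. RIVA and U-2932 cells, with or without 18 h pretreatment by a radiolabelled anti-CD37 antibody conjugate (~600 MBq/mg; 0.5 µg/ml RIVA, 1 µg/ml U-2932), were washed and plated at 3,000 cells/well on compound-printed plates at 10/100 nM (RIVA) or 10/1,000 nM (U-2932).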

U-2932 [2] = assay: growth inhibition by drug alone (1 - RLU/untreated control) (fraction); higher = stronger inhibition; conditions: 177Lu-lilotomab satetraxetan 0 ug/ml
Method in brief: as §1

RIVA [3] = assay: as above; conditions: 177Lu-lilotomab satetraxetan 0 ug/ml
Method in brief: as §1

U-2932 [4] = assay: growth inhibition by drug plus 177Lu-lilotomab satetraxetan (1 - RLU/untreated control) (fraction); higher = stronger inhibition; conditions: 177Lu-lilotomab satetraxetan 1 ug/ml
Method in brief: as §1

O=C1[C@H](CC[C@H](O)c2ccc(F)cc2)[C@@H](c2ccc(O)cc2)N1c1ccc(F)cc1 [Ezetimibe (Zetia)]
growth inhibition by drug plus 177Lu-lilotomab satetraxetan (RIVA [1]; 100 nM, time (day): 5): 0.489 | growth inhibition by drug plus 177Lu-lilotomab satetraxetan (RIVA [1]; 100 nM, time (day): 6): 0.494

CC(NC(=O)c1ccccc1/N=C/c1c(O)ccc2ccccc12)c1ccccc1 (stereo not drawn) [Sirtinol]
growth inhibition by drug alone (U-2932 [2]; 10 nM, time (day): 3): 0.0874 | growth inhibition by drug alone (U-2932 [2]; 10 nM, time (day): 4): 0.0846 | growth inhibition by drug alone (U-2932 [2]; 10 nM, time (day): 5): 0.0103 | growth inhibition by drug alone (U-2932 [2]; 10 nM, time (day): 6): -0.0559 | growth inhibition by drug alone (U-2932 [2]; 1000 nM, time (day): 3): 0.00453 | growth inhibition by drug alone (U-2932 [2]; 1000 nM, time (day): 4): 0.0486 | growth inhibition by drug alone (U-2932 [2]; 1000 nM, time (day): 5): -0.0294 | growth inhibition by drug alone (U-2932 [2]; 1000 nM, time (day): 6): -0.196 | growth inhibition by drug alone (RIVA [3]; 10 nM, time (day): 3): -0.0251 | growth inhibition by drug alone (RIVA [3]; 10 nM, time (day): 4): 0.00147 | growth inhibition by drug alone (RIVA [3]; 10 nM, time (day): 5): -0.0621 | growth inhibition by drug alone (RIVA [3]; 10 nM, time (day): 6): -0.367 | growth inhibition by drug alone (RIVA [3]; 100 nM, time (day): 3): -0.00236 | growth inhibition by drug alone (RIVA [3]; 100 nM, time (day): 4): -0.00311 | growth inhibition by drug alone (RIVA [3]; 100 nM, time (day): 5): -0.00892 | growth inhibition by drug alone (RIVA [3]; 100 nM, time (day): 6): -0.099 | growth inhibition by drug plus 177Lu-lilotomab satetraxetan (U-2932 [4]; 10 nM, time (day): 3): 0.0459 | growth inhibition by drug plus 177Lu-lilotomab satetraxetan (U-2932 [4]; 10 nM, time (day): 4): 0.0759 | growth inhibition by drug plus 177Lu-lilotomab satetraxetan (U-2932 [4]; 10 nM, time (day): 5): 0.116 | growth inhibition by drug plus 177Lu-lilotomab satetraxetan (U-2932 [4]; 10 nM, time (day): 6): 0.164 | growth inhibition by drug plus 177Lu-lilotomab satetraxetan (U-2932 [4]; 1000 nM, time (day): 3): -0.00947 | growth inhibition by drug plus 177Lu-lilotomab satetraxetan (U-2932 [4]; 1000 nM, time (day): 4): 0.0904 | growth inhibition by drug plus 177Lu-lilotomab satetraxetan (U-2932 [4]; 1000 nM, time (day): 5): 0.0917 | growth inhibition by drug plus 177Lu-lilotomab satetraxetan (U-2932 [4]; 1000 nM, time (day): 6): 0.101 | growth inhibition by drug plus 177Lu-lilotomab satetraxetan (RIVA [1]; 10 nM, time (day): 3): 0.345 | growth inhibition by drug plus 177Lu-lilotomab satetraxetan (RIVA [1]; 10 nM, time (day): 4): 0.472 | growth inhibition by drug plus 177Lu-lilotomab satetraxetan (RIVA [1]; 10 nM, time (day): 5): 0.506 | growth inhibition by drug plus 177Lu-lilotomab satetraxetan (RIVA [1]; 10 nM, time (day): 6): 0.526 | growth inhibition by drug plus 177Lu-lilotomab satetraxetan (RIVA [1]; 100 nM, time (day): 3): 0.436 | growth inhibition by drug plus 177Lu-lilotomab satetraxetan (RIVA [1]; 100 nM, time (day): 4): 0.523 | growth inhibition by drug plus 177Lu-lilotomab satetraxetan (RIVA [1]; 100 nM, time (day): 5): 0.536 | growth inhibition by drug plus 177Lu-lilotomab satetraxetan (RIVA [1]; 100 nM, time (day): 6): 0.529

COc1ccccc1OCC(O)CN1CCN(CC(=O)Nc2c(C)cccc2C)CC1 (stereo not drawn) [Ranolazine (Ranexa)]
growth inhibition by drug alone (U-2932 [2]; 10 nM, time (day): 3): 0.0363 | growth inhibition by drug alone (U-2932 [2]; 10 nM, time (day): 4): 0.0222 | growth inhibition by drug alone (U-2932 [2]; 10 nM, time (day): 5): -0.0749 | growth inhibition by drug alone (U-2932 [2]; 10 nM, time (day): 6): -0.119 | growth inhibition by drug alone (U-2932 [2]; 1000 nM, time (day): 3): -0.0415 | growth inhibition by drug alone (U-2932 [2]; 1000 nM, time (day): 4): -0.0106 | growth inhibition by drug alone (U-2932 [2]; 1000 nM, time (day): 5): -0.0786 | growth inhibition by drug alone (U-2932 [2]; 1000 nM, time (day): 6): -0.23 | growth inhibition by drug alone (RIVA [3]; 10 nM, time (day): 3): 0.0348 | growth inhibition by drug alone (RIVA [3]; 10 nM, time (day): 4): -0.0338 | growth inhibition by drug alone (RIVA [3]; 10 nM, time (day): 5): -0.102 | growth inhibition by drug alone (RIVA [3]; 10 nM, time (day): 6): -0.328 | growth inhibition by drug alone (RIVA [3]; 100 nM, time (day): 3): -0.11 | growth inhibition by drug alone (RIVA [3]; 100 nM, time (day): 4): -0.146 | growth inhibition by drug alone (RIVA [3]; 100 nM, time (day): 5): -0.161 | growth inhibition by drug alone (RIVA [3]; 100 nM, time (day): 6): -0.223 | growth inhibition by drug plus 177Lu-lilotomab satetraxetan (U-2932 [4]; 10 nM, time (day): 3): -0.0197 | growth inhibition by drug plus 177Lu-lilotomab satetraxetan (U-2932 [4]; 10 nM, time (day): 4): 0.00637 | growth inhibition by drug plus 177Lu-lilotomab satetraxetan (U-2932 [4]; 10 nM, time (day): 5): 0.00274 | growth inhibition by drug plus 177Lu-lilotomab satetraxetan (U-2932 [4]; 10 nM, time (day): 6): 0.118 | growth inhibition by drug plus 177Lu-lilotomab satetraxetan (U-2932 [4]; 1000 nM, time (day): 3): -0.0847 | growth inhibition by drug plus 177Lu-lilotomab satetraxetan (U-2932 [4]; 1000 nM, time (day): 4): 8.82e-05 | growth inhibition by drug plus 177Lu-lilotomab satetraxetan (U-2932 [4]; 1000 nM, time (day): 5): -0.0142 | growth inhibition by drug plus 177Lu-lilotomab satetraxetan (U-2932 [4]; 1000 nM, time (day): 6): -0.000571 | growth inhibition by drug plus 177Lu-lilotomab satetraxetan (RIVA [1]; 10 nM, time (day): 3): 0.412 | growth inhibition by drug plus 177Lu-lilotomab satetraxetan (RIVA [1]; 10 nM, time (day): 4): 0.527 | growth inhibition by drug plus 177Lu-lilotomab satetraxetan (RIVA [1]; 10 nM, time (day): 5): 0.544 | growth inhibition by drug plus 177Lu-lilotomab satetraxetan (RIVA [1]; 10 nM, time (day): 6): 0.551 | growth inhibition by drug plus 177Lu-lilotomab satetraxetan (RIVA [1]; 100 nM, time (day): 3): 0.294 | growth inhibition by drug plus 177Lu-lilotomab satetraxetan (RIVA [1]; 100 nM, time (day): 4): 0.438 | growth inhibition by drug plus 177Lu-lilotomab satetraxetan (RIVA [1]; 100 nM, time (day): 5): 0.446 | growth inhibition by drug plus 177Lu-lilotomab satetraxetan (RIVA [1]; 100 nM, time (day): 6): 0.418

CC(C=CC(=O)NO)=CC(C)C(=O)c1ccc(N(C)C)cc1 (stereo not drawn) [Trichostatin A (TSA)]
growth inhibition by drug alone (U-2932 [2]; 10 nM, time (day): 3): 0.0657 | growth inhibition by drug alone (U-2932 [2]; 10 nM, time (day): 4): 0.0558 | growth inhibition by drug alone (U-2932 [2]; 10 nM, time (day): 5): 0.00424 | growth inhibition by drug alone (U-2932 [2]; 10 nM, time (day): 6): -0.0676 | growth inhibition by drug alone (U-2932 [2]; 1000 nM, time (day): 3): 0.98 | growth inhibition by drug alone (U-2932 [2]; 1000 nM, time (day): 4): 0.983 | growth inhibition by drug alone (U-2932 [2]; 1000 nM, time (day): 5): 0.983 | growth inhibition by drug alone (U-2932 [2]; 1000 nM, time (day): 6): 0.983 | growth inhibition by drug alone (RIVA [3]; 10 nM, time (day): 3): 0.0108 | growth inhibition by drug alone (RIVA [3]; 10 nM, time (day): 4): -0.0626 | growth inhibition by drug alone (RIVA [3]; 10 nM, time (day): 5): -0.0672 | growth inhibition by drug alone (RIVA [3]; 10 nM, time (day): 6): -0.162 | growth inhibition by drug alone (RIVA [3]; 100 nM, time (day): 3): 0.651 | growth inhibition by drug alone (RIVA [3]; 100 nM, time (day): 4): 0.317 | growth inhibition by drug alone (RIVA [3]; 100 nM, time (day): 5): 0.223 | growth inhibition by drug alone (RIVA [3]; 100 nM, time (day): 6): 0.132 | growth inhibition by drug plus 177Lu-lilotomab satetraxetan (U-2932 [4]; 10 nM, time (day): 3): 0.0166 | growth inhibition by drug plus 177Lu-lilotomab satetraxetan (U-2932 [4]; 10 nM, time (day): 4): 0.0461 | growth inhibition by drug plus 177Lu-lilotomab satetraxetan (U-2932 [4]; 10 nM, time (day): 5): 0.0335 | growth inhibition by drug plus 177Lu-lilotomab satetraxetan (U-2932 [4]; 10 nM, time (day): 6): 0.0848 | growth inhibition by drug plus 177Lu-lilotomab satetraxetan (U-2932 [4]; 1000 nM, time (day): 3): 0.981 | growth inhibition by drug plus 177Lu-lilotomab satetraxetan (U-2932 [4]; 1000 nM, time (day): 4): 0.983 | growth inhibition by drug plus 177Lu-lilotomab satetraxetan (U-2932 [4]; 1000 nM, time (day): 5): 0.984 | growth inhibition by drug plus 177Lu-lilotomab satetraxetan (U-2932 [4]; 1000 nM, time (day): 6): 0.984 | growth inhibition by drug plus 177Lu-lilotomab satetraxetan (RIVA [1]; 10 nM, time (day): 3): 0.467 | growth inhibition by drug plus 177Lu-lilotomab satetraxetan (RIVA [1]; 10 nM, time (day): 4): 0.537 | growth inhibition by drug plus 177Lu-lilotomab satetraxetan (RIVA [1]; 10 nM, time (day): 5): 0.547 | growth inhibition by drug plus 177Lu-lilotomab satetraxetan (RIVA [1]; 10 nM, time (day): 6): 0.561 | growth inhibition by drug plus 177Lu-lilotomab satetraxetan (RIVA [1]; 100 nM, time (day): 3): 0.854 | growth inhibition by drug plus 177Lu-lilotomab satetraxetan (RIVA [1]; 100 nM, time (day): 4): 0.798 | growth inhibition by drug plus 177Lu-lilotomab satetraxetan (RIVA [1]; 100 nM, time (day): 5): 0.783 | growth inhibition by drug plus 177Lu-lilotomab satetraxetan (RIVA [1]; 100 nM, time (day): 6): 0.763
